Test results published in PubChem BioAssay (Tox21).
Results filed as inconclusive are left out. A call without a number means that no potency is given here. Values without a mark were called inactive. Activity calls are given as the source filed them. The call rests on the fitted dose curve; in most records, active means well fitted curve in the direction sought with a large enough effect in the repeat runs; inconclusive means weak or mixed curves; inactive means no such curve, though single readings can be large; an effect the other way counts as inactive or inconclusive.

What was measured:
[1] = qHTS RealTime-Glo MT Cell Viability Assay in HepG2 cells - 40 hour (AID 1224870); further: nearly all actives have a fitted effect of over 50% in size
Summary of the method: (§1)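 HepG2 cells mixed with RealTime-Glo MT reagents (NanoLuc plus cell-permeant prosubstrate) were seeded at 600 cells/well, incubated 5 h at 37 C/5% CO2, then pinned with compounds in DMSO; nonlytic luminescence tracked viability during 40 h treatment.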

[2] = A CellTox Green Cytotoxicity Assay to monitor cytotoxicity in HEK293 cells - 40 hour (AID 1224871); further: nearly all actives have a fitted effect of over 45% in size; further: potency means the concentration at half of the fitted maximal effect
Summary of the method: (§2)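 Read-out: fluorescence of a cell-impermeant cyanine dye staining DNA of dead cells, proportional to cytotoxicity. HEK293, 600 cells/well with reagent, compound (23 nL DMSO) added after 5 h; reads at 0, 8, 16, 24, 32, 40 h.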

[3] = qHTS RealTime-Glo MT Cell Viability Assay in HEK293 cells - 16 hour (AID 1224872); further: top concentration of the series differs between compounds; nearly all actives have a fitted effect of over 50% in size
Summary of the method: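 Viability tracked continuously by luminescence as live cells reduce a prosubstrate for NanoLuc; HEK293 cells preincubated 5 h, compound-treated at 37 C, and read at 0, 8, 16, 24, 32 and 40 h.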

[4] = qHTS RealTime-Glo MT Cell Viability Assay in HepG2 cells - 8 hour (AID 1224873); further: nearly all actives have a fitted effect of over 55% in size
Summary of the method: as §1

[5] = qHTS RealTime-Glo MT Cell Viability Assay in HEK293 cells - 40 hour (AID 1224874); conditions: RealTime-Glo luminescence; max response: hits give low values; further: nearly all actives have a fitted effect of over 50% in size
Summary of the method: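 Luminescence readout at each listed time point; HEK293, 600 cells/well, RealTime-Glo MT reagent added with cells; compounds pinned (23 nL in DMSO) after 5 h at 37 C; continuous culture at 37 C.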

[6] = A CellTox Green Cytotoxicity Assay to monitor cytotoxicity in HEK293 cells - 24 hour (AID 1224875); further: nearly all actives have a fitted effect of over 45% in size; further: potency means the concentration at half of the fitted maximal effect; on activity change: series mostly up to about 77 µM
Summary of the method: as §2

[7] = A CellTox Green Cytotoxicity Assay to monitor cytotoxicity in HepG2 cells - 16 hour (AID 1224876); further: nearly all actives have a fitted effect of over 45% in size; further: potency means the concentration at half of the fitted maximal effect
Summary of the method: (§3)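 HepG2, 600 cells/well premixed w/ CellTox Green; 5 h settle, 37 C/5% CO2; pintool cpd add (DMSO); 37 C, 40 h; fluorescence read at 0, 8, 16, 24, 32, 40 h.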

[8] = qHTS RealTime-Glo MT Cell Viability Assay in HepG2 cells - 32 hour (AID 1224877); further: nearly all actives have a fitted effect of over 55% in size
Summary of the method: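 Viability was tracked continuously by NanoLuc luminescence from prosubstrate reduced by living HepG2 cells, at successive time points over 40 h of compound exposure. Cells with reagent were preincubated 5 h at 37 °C before compound addition.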

[9] = A CellTox Green Cytotoxicity Assay to monitor cytotoxicity in HepG2 cells - 24 hour (AID 1224878); further: nearly all actives have a fitted effect of over 45% in size; further: potency means the concentration at half of the fitted maximal effect
Summary of the method: as §3

[10] = A CellTox Green Cytotoxicity Assay to monitor cytotoxicity in HepG2 cells - 40 hour (AID 1224879); further: nearly all actives have a fitted effect of over 40% in size
Summary of the method: as §3

| Structure (SMILES) | activity change, negative = cytotoxic [1] | cytotoxicity increase [2] | activity change, negative = cytotoxicity [3] | viability change, negative = cytotoxic [4] | max response [5] [%] | activity change [6] | cytotoxicity increase [7] | activity change, negative = cytotoxic [8] | cytotoxicity [9] | cytotoxicity increase [10] | Potency [1] | Potency [2] | Potency [3] | outcome [4] | Potency [6] | Potency [7] | Potency [8] | Potency [9] | Potency [10] |
| --- | --- | --- | --- | --- | --- | --- | --- | --- | --- | --- | --- | --- | --- | --- | --- | --- | --- | --- | --- |
| NCC[C@H](O)C(=O)N[C@@H]1C[C@H](N)[C@@H](O[C@H]2O[C@H](CN)[C@@H](O)[C@H](O)[C@H]2O)[C@H](O)[C@H]1O[C@H]1O[C@H](CO)[C@@H](O)[C@H](N)[C@H]1O | -0.912% [at 0.29 µM] | -3.46% [at 0.29 µM] | -0.0333% [at 0.29 µM] | -0.5% [at 0.29 µM] | 5.14 | 2.36% [at 0.29 µM, hits give high values] | -3.16% [at 0.29 µM] | -1.54% [at 0.29 µM] | -1.2% [at 0.29 µM] | -4.11% [at 0.29 µM] | – | – | – | – | – | – | – | – | – |
| c1ccc2cnncc2c1 | – | – | – | – | 12.8 | – | – | – | – | – | inactive | inactive | inactive | inactive | inactive | inactive | inactive | inactive | inactive |
| COC(=O)CCCCCCCCC(=O)OC | – | – | – | – | 2.88 | – | – | – | – | – | inactive | inactive | inactive | inactive | inactive | inactive | inactive | inactive | – |
| O=Cc1ccccc1[N+](=O)[O-] | – | – | – | – | -5.52 | – | – | – | – | – | inactive | inactive | inactive | inactive | inactive | inactive | inactive | inactive | inactive |
| Cn1cnc2c(=O)[nH]c(N)nc21 | – | – | – | – | 15.1 | – | – | – | – | – | inactive | inactive | inactive | inactive | inactive | inactive | inactive | inactive | inactive |
| COc1ccc2cc(C=O)ccc2c1 | – | – | – | – | 2.85 | – | – | – | – | – | inactive | inactive | inactive | inactive | inactive | inactive | inactive | inactive | inactive |
| CC(C=O)Cc1ccc(C(C)C)cc1 (stereo not drawn) | – | – | – | – | 18.5 | – | – | – | – | – | inactive | inactive | inactive | inactive | inactive | inactive | inactive | inactive | inactive |
| N[C@@H](CS)C(=O)O | – | – | – | – | 9.81 | – | – | – | – | – | inactive | inactive | inactive | inactive | inactive | inactive | inactive | inactive | inactive |
| C1C2OC2C2C1C1CC2C2OC12 (stereo not drawn) | – | – | – | – | 2.43 | – | – | – | – | – | inactive | inactive | inactive | inactive | inactive | inactive | inactive | inactive | inactive |
| COc1cc(CCC(C)=O)ccc1O | – | – | – | – | -0.231 | – | – | – | – | – | inactive | inactive | inactive | inactive | inactive | inactive | inactive | inactive | inactive |
| CCCCCN(CCCCC)C(=O)C(CCC(=O)O)NC(=O)c1ccc(Cl)c(Cl)c1 (stereo not drawn) | – | – | – | – | -6.43 | – | – | – | – | – | inactive | inactive | inactive | inactive | inactive | inactive | inactive | inactive | inactive |
| C1COCCO1 | – | – | – | – | 4.29 | – | – | – | – | – | inactive | inactive | inactive | inactive | inactive | inactive | inactive | inactive | inactive |
| CCCCC1CCCCC(=O)O1 (stereo not drawn) | – | – | – | – | 13.6 | – | – | – | – | – | inactive | inactive | inactive | inactive | inactive | inactive | inactive | inactive | inactive |
| CNc1ncnc2nc[nH]c12 | – | – | – | – | 3.96 | – | – | – | – | – | inactive | inactive | inactive | inactive | inactive | inactive | inactive | inactive | inactive |
| O=C(O)CCNC(=O)c1ccc(N=Nc2ccc(O)c(C(=O)O)c2)cc1 | – | – | – | – | -0.519 | – | – | – | – | – | inactive | inactive | inactive | inactive | inactive | inactive | inactive | inactive | – |
| O=c1[nH]c2ccccc2c(=O)n1CCCl | – | – | – | – | 3.48 | – | – | – | – | – | inactive | inactive | inactive | inactive | inactive | inactive | inactive | inactive | – |
| O=C1C(CCS(=O)c2ccccc2)C(=O)N(c2ccccc2)N1c1ccccc1 (stereo not drawn) | – | – | – | – | 1.04 | – | – | – | – | – | inactive | inactive | inactive | inactive | inactive | inactive | inactive | inactive | inactive |
| NC(=O)c1ncn([C@@H]2O[C@H](CO)[C@@H](O)[C@H]2O)c1N | – | – | – | – | -6.56 | – | – | – | – | – | inactive | inactive | inactive | inactive | inactive | inactive | inactive | inactive | inactive |
| CC(O)CN(CCCN(C)C)CCCN(C)C (stereo not drawn) | – | – | – | – | -1.59 | – | – | – | – | – | inactive | inactive | inactive | inactive | inactive | inactive | inactive | inactive | inactive |
| CC/C=C\CCCCO | – | – | – | – | 1.83 | – | – | – | – | – | inactive | inactive | inactive | inactive | inactive | inactive | inactive | – | – |
| CO[Si](OC)(OC)OC | – | – | – | – | 16.8 | – | – | – | – | – | inactive | inactive | inactive | inactive | inactive | inactive | inactive | inactive | – |
| Nc1ncnc2c1ncn2Cc1c(F)cccc1Cl | – | – | – | – | -12.1 | – | – | – | – | – | inactive | inactive | inactive | inactive | inactive | inactive | inactive | inactive | inactive |
| Nc1ccn(C2CO[C@H](CO)O2)c(=O)n1 (stereo partly drawn) | – | – | – | – | -2.21 | – | – | – | – | – | inactive | 15.1 µM (active) | inactive | inactive | 19 µM (active) | 8.49 µM (active) | inactive | 6.74 µM (active) | – |
